# Inconclusive results are not listed. Entries that show only a call come without a potency. Activity calls are given as the source filed them. Unless noted, calls come from the whole dose curve.
# Assays:
# [1] = qHTS for Inhibitors of the Functional Ribonucleoprotein Complex (vRNP) of Lassa (LASV) Arenavirus: LASV Primary Screen - GLuc reporter signal (AID 1347082; calls by dose curve; tested in HEK293 reporter line; note: nearly all actives have a fitted effect of over 60% in size); conditions: LASV minigenome vRNP, Gaussia luciferase reporter; series mostly up to 57.5 µM
# [2] = target: Nucleoprotein (Lymphocytic choriomeningitis virus (strain Armstrong)) (UniProt P09992); assay: qHTS for Inhibitors of the Functional Ribonucleoprotein Complex (vRNP) of Lymphocytic Choriomeningitis Arenaviruses (LCMV): LCMV Primary Screen - GLuc reporter signal (AID 1347086); conditions: LCMV minigenome vRNP cell assay, Gaussia luciferase reporter; series mostly up to 57.5 µM; note: nearly all actives have a fitted effect of over 70% in size; note: potency is the fitted concentration of half-maximal effect
# [3] = qHTS for Inhibitors of the Functional Ribonucleoprotein Complex (vRNP) of Lymphocytic Choriomeningitis Arenaviruses (LCMV): Viability assay - alamar blue signal for LCMV Primary Screen (AID 1347085; calls by dose curve; tested in HEK293 reporter line; note: nearly all actives have a fitted effect of over 80% in size; note: potency is the fitted concentration of half-maximal effect); conditions: alamar blue viability counter-screen, LCMV vRNP screen cells; series mostly up to 57.5 µM
# [4] = qHTS for Inhibitors of the Functional Ribonucleoprotein Complex (vRNP) of Lassa (LASV) Arenavirus: Viability assay - alamar blue signal for LASV Primary Screen (AID 1347083; calls by dose curve; tested in HEK293 reporter line; note: nearly all actives have a fitted effect of over 80% in size; note: potency is the fitted concentration of half-maximal effect); conditions: cell viability, alamar blue fluorescence (LASV minigenome counter-screen); series mostly up to 57.5 µM
# Sequence of Nucleoprotein (Lymphocytic choriomeningitis virus (strain Armstrong)) (P09992 whole entry, looked up): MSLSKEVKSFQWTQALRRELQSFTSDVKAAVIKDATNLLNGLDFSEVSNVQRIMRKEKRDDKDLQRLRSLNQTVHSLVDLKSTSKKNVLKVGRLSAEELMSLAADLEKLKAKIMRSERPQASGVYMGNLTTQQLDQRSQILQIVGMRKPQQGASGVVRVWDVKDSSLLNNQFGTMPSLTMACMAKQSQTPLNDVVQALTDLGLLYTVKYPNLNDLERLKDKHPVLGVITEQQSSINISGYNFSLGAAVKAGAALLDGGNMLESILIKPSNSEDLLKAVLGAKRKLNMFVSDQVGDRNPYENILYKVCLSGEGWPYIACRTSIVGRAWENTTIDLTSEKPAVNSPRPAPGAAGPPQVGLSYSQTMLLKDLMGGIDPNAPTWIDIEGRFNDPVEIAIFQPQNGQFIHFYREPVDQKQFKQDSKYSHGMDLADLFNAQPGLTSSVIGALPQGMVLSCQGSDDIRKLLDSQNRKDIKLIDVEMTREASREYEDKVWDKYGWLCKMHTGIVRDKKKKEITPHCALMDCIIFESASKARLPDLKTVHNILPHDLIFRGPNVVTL
Structure (SMILES),Potency [1],Potency [2],Potency [3],Potency [4]
Cc1cccc(C)c1OCC(=O)N[C@@H](Cc1ccccc1)[C@@H](O)C[C@H](Cc1ccccc1)NC(=O)[C@H](C(C)C)N1CCCNC1=O,inactive,38.5 µM (active),,
Nc1ccc(C(=O)Nc2ccccc2N)cc1,inactive,inactive,,
CCOC(=O)c1ccc(N)cc1,inactive,inactive,,
Cc1cc(O)c2ccccc2c1O,inactive,inactive,inactive,
C=CC[C@@H]1C=C(C)C[C@H](C)C[C@H](OC)[C@H]2O[C@@](O)(C(=O)C(=O)N3CCCC[C@H]3C(=O)O[C@H](C(C)=C[C@@H]3CC[C@H](O)[C@H](OC)C3)[C@@H](C)[C@@H](O)CC1=O)[C@@H](C)C[C@@H]2OC,inactive,30.6 µM (active),,
COCC(=O)Nc1c(I)c(C(=O)NCC(O)CO)c(I)c(C(=O)N(C)CC(O)CO)c1I (stereo unspecified),inactive,inactive,inactive,
CC(C)Cc1ccc(C(C)C(=O)O)cc1 (stereo unspecified),inactive,inactive,,inactive
O=C(N/N=C/c1ccc([N+](=O)[O-])o1)c1ccc(O)cc1,,,25.1 µM (active),
CNC(=O)c1ccccc1Sc1ccc2c(/C=C/c3ccccn3)n[nH]c2c1,inactive,inactive,inactive,
COc1cc2nc(Cl)nc(N)c2cc1OC,inactive,,inactive,
CO[C@H]1C[C@@H]2CC[C@@H](C)[C@@](O)(O2)C(=O)C(=O)N2CCCC[C@@H]2C(=O)O[C@H]([C@H](C)C[C@@H]2CC[C@H](OCCO)[C@H](OC)C2)CC(=O)[C@H](C)C=C(C)[C@@H](O)[C@@H](OC)C(=O)[C@H](C)C[C@H](C)C=CC=CC=C1C,,0.544 µM (active),0.0769 µM (active),0.0086 µM (active)

# Reference: PubChem BioAssay (NCATS)
